From PubChem BioAssay (NCATS)
Records with an inconclusive call do not appear. Calls of active or inactive are those of the source. Unless noted, the call rests on the fitted dose curve; in most records, active means well fitted curve in the direction sought with a large enough effect; inconclusive means small, poorly fitted or top-dose-only effect, or another doubt; inactive means no such curve, though single readings can be large; an effect the other way counts as inactive or inconclusive.

Assays:
[1] = molecular target: Calcium and integrin-binding protein 1 (Homo sapiens) (UniProt Q99828); assay: Primary qHTS for Identification of Calcium Integrin Binding Protein 1 (CIB1) Competitor (AID 1508620);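 further: GST tagged CIB1 binding a fluorescein labelled alphaIIb integrin peptide tracer; top concentration of the series differs between compounds; on the % scale 0 is the no-effect control and ±100 the full control effect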
Calcium and integrin-binding protein 1 (Homo sapiens), sequence (Q99828 whole entry, looked up): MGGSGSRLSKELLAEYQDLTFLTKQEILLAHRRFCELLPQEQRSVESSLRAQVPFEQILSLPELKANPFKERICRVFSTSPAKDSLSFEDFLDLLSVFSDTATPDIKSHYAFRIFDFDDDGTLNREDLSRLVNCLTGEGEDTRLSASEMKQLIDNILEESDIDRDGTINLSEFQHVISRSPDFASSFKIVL
Summary of the method: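 Fluorescence polarization competition: CIB1-GST (1 uM final) preincubated with compound 15 min at room temperature, then FITC-labeled alphaIIb peptide (100 nM final) added for another 15 min. Polarization read at Ex 480/Em 540.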

[2] = molecular target: N-terminal Xaa-Pro-Lys N-methyltransferase 1 (Homo sapiens) (UniProt Q9BV86); assay: Confirmatory qHTS for Inhibitors of N-terminal methyltransferase 1 (NTMT1): MTaseGlo Assay (AID 1645874); further: nearly all actives have a fitted effect of over 65% in size; further: potency means the concentration at half of the fitted maximal effect;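 on activity change, negative = inhibition: luminescence from SAH made as NTMT1 methylates SPKRIA peptide using SAM; 0% = DMSO control and -100% = no-enzyme control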
N-terminal Xaa-Pro-Lys N-methyltransferase 1 (Homo sapiens), sequence (Q9BV86 whole entry, looked up): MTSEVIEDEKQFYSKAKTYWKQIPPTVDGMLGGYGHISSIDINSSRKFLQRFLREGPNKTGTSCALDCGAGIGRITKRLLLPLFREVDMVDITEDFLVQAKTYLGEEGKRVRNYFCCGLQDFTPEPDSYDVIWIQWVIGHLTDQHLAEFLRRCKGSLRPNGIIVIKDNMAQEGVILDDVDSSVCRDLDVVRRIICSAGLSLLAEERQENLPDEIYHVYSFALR
Summary of the method: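 Luminescent MTase-Glo read-out of SAH. 125 nM NTMT1, 100 uM SAM, 1 uM SPKRIA substrate, 30 min RT reaction after 15 min compound preincubation. Normalized to no-enzyme and DMSO controls; Hill fit.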

[3] = Primary qHTS for inhibitors of nuclear receptor binding SET domain protein 2 (NSD2) in an isogenic RCH-ACV NSD2 p.E1099K mutant (9B) (AID 1645876); further: potency means the concentration at half of the fitted maximal effect; nearly all actives have a fitted effect of over 70% in size
[4] = Primary qHTS for inhibitors of nuclear receptor binding SET domain protein 2 (NSD2) in an RCH-ACV wild type WT cells (2C) (AID 1645877); further: potency means the concentration at half of the fitted maximal effect; nearly all actives have a fitted effect of over 70% in size
[5] = molecular target: Glutathione peroxidase 1 (Homo sapiens) (UniProt P07203); assay: Primary qHTS Assay for Inhibitors of Recombinant Selenoprotein Glutathione Peroxidase 1 (GPX1) (AID 1845191); further: nearly all actives have a fitted effect of over 65% in size
Glutathione peroxidase 1 (Homo sapiens), sequence (P07203 whole entry, looked up): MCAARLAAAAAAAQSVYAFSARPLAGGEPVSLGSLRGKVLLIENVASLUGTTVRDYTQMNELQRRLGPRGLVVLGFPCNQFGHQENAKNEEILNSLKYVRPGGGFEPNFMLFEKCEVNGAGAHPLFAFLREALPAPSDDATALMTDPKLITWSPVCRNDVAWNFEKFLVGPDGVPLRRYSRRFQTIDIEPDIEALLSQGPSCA
Summary of the method: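 Recombinant GPX1 (10 nM final) was preincubated with compound for 30 min at room temperature, then reacted with 1 mM GSH, 0.5 mM CHP, 0.5 mM NADPH and 100 nM glutathione reductase; NADPH fluorescence (340/450 nm) was read at 0 and 15 min.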

[6] = molecular target: Phospholipid hydroperoxide glutathione peroxidase GPX4 (Homo sapiens) (UniProt P36969); assay: Primary qHTS Assay for Inhibitors of Recombinant Selenoprotein Glutathione Peroxidase 4 (GPX4) (AID 1845192); details: outcome: dose series up to 50 µM unless noted; further: on the % scale 0 is the no-effect control and ±100 the full control effect; nearly all actives have a fitted effect of over 65% in size
Phospholipid hydroperoxide glutathione peroxidase GPX4 (Homo sapiens), sequence (P36969 whole entry, looked up): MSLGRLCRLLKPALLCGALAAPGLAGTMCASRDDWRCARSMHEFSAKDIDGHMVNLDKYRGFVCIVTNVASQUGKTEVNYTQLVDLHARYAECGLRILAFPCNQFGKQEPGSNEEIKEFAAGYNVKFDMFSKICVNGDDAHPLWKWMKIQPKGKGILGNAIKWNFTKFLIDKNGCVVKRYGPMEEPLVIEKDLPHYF
Summary of the method: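 GR-coupled readout: 100 nM GR, 1 mM GSH, 0.5 mM NADPH; NADPH fluorescence (ex 340/em 450 nm) read at t=0 and after 15 min RT. GPX4 200 nM, preincubated 30 min with compound; substrate 0.5 mM CHP.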

[7] = qHTS drug screen for cell cycle checkpoint inhibitors in PARPi-resistant BRCA-mutant ovarian cancer cell lines. (AID 1963452; calls by dose curve); details: PEO1/OlaR viability, CellTiter-Glo luminescence, 96 h, stronger effect = lower value
Summary of the method: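 PEO1, PEO4 and PEO1/OlaR ovarian cancer cells, 600 per well, exposed 96 h at 37C to a dilution series. Viability read by CellTiter-Glo luminescence, normalized to DMSO and empty wells; activity summarized as Z-AUC.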

[8] = molecular target: Lysosomal acid glucosylceramidase (Homo sapiens) (UniProt P04062); assay: Glucocerebrosidase-p2 (AID 348; in the data active means potency below about 10 µM; further: potency means the concentration at half of the fitted maximal effect); details: purified GBA, blue fluorogenic substrate, 40 min
Lysosomal acid glucosylceramidase (Homo sapiens), sequence (P04062 whole entry, looked up): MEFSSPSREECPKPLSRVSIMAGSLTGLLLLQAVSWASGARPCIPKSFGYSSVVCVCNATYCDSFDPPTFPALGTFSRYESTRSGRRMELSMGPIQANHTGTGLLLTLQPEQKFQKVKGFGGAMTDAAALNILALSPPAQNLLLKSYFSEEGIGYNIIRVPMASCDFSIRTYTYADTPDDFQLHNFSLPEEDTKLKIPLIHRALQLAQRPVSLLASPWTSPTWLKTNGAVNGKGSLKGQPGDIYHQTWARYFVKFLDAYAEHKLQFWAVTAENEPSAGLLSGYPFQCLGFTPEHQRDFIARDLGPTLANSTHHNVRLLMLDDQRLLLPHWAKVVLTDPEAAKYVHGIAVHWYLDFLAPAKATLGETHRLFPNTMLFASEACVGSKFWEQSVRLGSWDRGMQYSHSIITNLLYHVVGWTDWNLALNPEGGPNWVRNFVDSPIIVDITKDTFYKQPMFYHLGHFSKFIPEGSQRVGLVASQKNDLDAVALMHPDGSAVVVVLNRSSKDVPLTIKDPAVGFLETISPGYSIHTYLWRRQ
Summary of the method: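 Compounds titrated from 0.6 nM upwards against 0.2 nM enzyme in pH 5.9 citric acid/KH2PO4, taurocholate, tween-20; blue fluorogenic substrate 80 uM, 40 min room temperature, stopped and read Ex 365/Em 440 for AC50.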

[9] = molecular target: Cytochrome P450 1A2 (Homo sapiens) (UniProt P05177); assay: p450-cyp1a2 (AID 410; calls by dose curve; further: potency means the concentration at half of the fitted maximal effect)
Cytochrome P450 1A2 (Homo sapiens), sequence (P05177 whole entry, looked up): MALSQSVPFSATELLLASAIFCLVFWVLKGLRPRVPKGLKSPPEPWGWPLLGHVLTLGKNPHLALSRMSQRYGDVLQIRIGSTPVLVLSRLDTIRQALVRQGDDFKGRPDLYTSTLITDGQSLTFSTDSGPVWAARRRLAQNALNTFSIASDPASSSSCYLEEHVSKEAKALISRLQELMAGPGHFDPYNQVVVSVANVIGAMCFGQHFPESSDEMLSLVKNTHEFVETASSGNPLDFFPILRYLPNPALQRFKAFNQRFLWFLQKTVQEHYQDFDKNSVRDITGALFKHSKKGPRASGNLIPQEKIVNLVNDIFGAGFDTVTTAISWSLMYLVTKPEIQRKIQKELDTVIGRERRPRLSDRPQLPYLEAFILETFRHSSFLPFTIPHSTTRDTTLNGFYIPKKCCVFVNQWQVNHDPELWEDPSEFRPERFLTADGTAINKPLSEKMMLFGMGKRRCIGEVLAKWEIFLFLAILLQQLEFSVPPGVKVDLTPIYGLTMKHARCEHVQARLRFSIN
Summary of the method: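 20nM CYP1A2 with 100uM Luciferin-ME (at Km) in 100mM KPO4; compound preincubated 10 min, NADPH regeneration added, 60 min at room temperature. Luciferin quantified by luminescence after detection reagent; normalized to 57 uM furafylline.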

[10] = NFAT Signaling Pathway (AID 444; active means well fitted curve in either direction with a large enough effect, not every such curve was filed as active;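 further: carbachol stimulus at about its EC50 of 1 µM final; on the % scale 0 is the no-effect control and ±100 the full control effect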); details: Jurkat NFAT-bla M1, carbachol, beta-lactamase ratio, 5 h; at 7.69 µM (top of the series) unless noted
Summary of the method: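 Jurkat cells carrying an NFAT-driven β-lactamase reporter and co-transfected muscarinic M1 receptor were treated with compound plus carbachol (1 uM final, an EC50 level) for 5 h at 37 °C. CCF4 loading followed for 1 h at RT; 460/530 nm ratio gave %activity.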

[11] = molecular target: Glucocorticoid receptor (Homo sapiens) (UniProt P04150); assay: GR-GFP Redistribution (AID 450;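 active means compounds whose dose series gives a full or clear partial fitted curve of increased nuclear translocation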; further: potency means the concentration at half of the fitted maximal effect); details: U2OS GR-GFP nuclear translocation, laser cytometry, 2 h
Glucocorticoid receptor (Homo sapiens), sequence (P04150 whole entry, looked up, the tested form may be a part): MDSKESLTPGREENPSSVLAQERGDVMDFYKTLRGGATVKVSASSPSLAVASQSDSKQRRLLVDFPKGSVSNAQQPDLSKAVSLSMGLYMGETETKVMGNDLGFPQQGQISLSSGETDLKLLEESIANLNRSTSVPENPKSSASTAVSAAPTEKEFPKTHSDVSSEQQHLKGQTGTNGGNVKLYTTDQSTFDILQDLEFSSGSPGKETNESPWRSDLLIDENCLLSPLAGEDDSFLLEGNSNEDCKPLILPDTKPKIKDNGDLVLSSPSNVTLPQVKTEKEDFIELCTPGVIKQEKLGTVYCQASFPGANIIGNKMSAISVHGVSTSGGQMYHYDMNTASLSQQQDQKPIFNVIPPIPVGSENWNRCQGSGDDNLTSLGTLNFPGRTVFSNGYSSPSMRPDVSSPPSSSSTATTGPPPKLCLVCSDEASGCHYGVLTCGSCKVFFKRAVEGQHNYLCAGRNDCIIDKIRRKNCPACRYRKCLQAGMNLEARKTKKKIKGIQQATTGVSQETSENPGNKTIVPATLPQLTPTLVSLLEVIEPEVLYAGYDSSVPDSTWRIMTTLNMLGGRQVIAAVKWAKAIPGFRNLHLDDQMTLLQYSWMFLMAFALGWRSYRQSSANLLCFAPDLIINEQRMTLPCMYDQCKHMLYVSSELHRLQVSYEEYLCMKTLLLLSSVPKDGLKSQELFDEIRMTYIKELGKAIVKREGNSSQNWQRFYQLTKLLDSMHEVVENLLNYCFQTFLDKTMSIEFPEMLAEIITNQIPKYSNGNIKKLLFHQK

[12] = molecular target: Glucocorticoid receptor (Homo sapiens) (UniProt P04150); assay: GR-EFC Redistribution (AID 451; calls by dose curve; further: potency means the concentration at half of the fitted maximal effect); details: CHO-K1 GR-EFC translocation, beta-gal luminescence, 2 h
Summary of the method: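 CHO-K1 cells stably expressing nuclear-localized β-gal enzyme acceptor and GR fused C-terminally to the enzyme donor fragment; ligand-driven nuclear translocation restores β-gal by complementation. Compounds titrated up to 46 uM final, 2 h at 37 °C; luminescence read.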

[13] = molecular target: Mitogen-activated protein kinase 10 (Mus musculus) (UniProt Q61831); assay: JNK3 AlphaScreen Assay (AID 530; active means well fitted curve in either direction with a large enough effect, not every such curve was filed as active;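 further: kinase came from lysate of stimulated human HepG2 cells; signal reports phosphorylation of biotinylated GST-cJun 1-79 at Ser73 with 10 µM ATP; on the % scale 0 is the no-effect control and ±100 the full control effect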)
Summary of the method: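 Inhibitors reduce antibody binding to phosphorylated biotin-cJun, lowering AlphaScreen luminescence. Lysates from HepG2 cells pre-activated by IL-1beta plus TNF-alpha supplied JNK3; compounds were titrated.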

[14] = molecular target: 3',5'-cyclic-AMP phosphodiesterase 4B (Homo sapiens) (UniProt Q07343); assay: qHTS Assay for Inhibitors of PDE-IV (AID 607; active means well fitted activation curve with a large enough effect in the main read-out, with a control signal flat, not every such curve was filed as active; further: % of control where 0% means no effect)
Summary of the method: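 ACTOne HEK293 cells carry a modified cAMP-gated CNG channel and express endogenous PDE4; plated 1000 cells/well, compounds up to 22.9 uM final. Membrane-potential dye fluorescence (ex 535/em 590) was read; parental cells received 10 uM forskolin + 100 uM RO 20-1724.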

[15] = molecular target: Cytochrome P450 3A4 (Homo sapiens) (UniProt P08684); assay: qHTS Assay for Activators of Cytochrome P450 3A4 (AID 885); further: nearly all actives have a fitted effect of over 65% in size
Cytochrome P450 3A4 (Homo sapiens), sequence (P08684 whole entry, looked up): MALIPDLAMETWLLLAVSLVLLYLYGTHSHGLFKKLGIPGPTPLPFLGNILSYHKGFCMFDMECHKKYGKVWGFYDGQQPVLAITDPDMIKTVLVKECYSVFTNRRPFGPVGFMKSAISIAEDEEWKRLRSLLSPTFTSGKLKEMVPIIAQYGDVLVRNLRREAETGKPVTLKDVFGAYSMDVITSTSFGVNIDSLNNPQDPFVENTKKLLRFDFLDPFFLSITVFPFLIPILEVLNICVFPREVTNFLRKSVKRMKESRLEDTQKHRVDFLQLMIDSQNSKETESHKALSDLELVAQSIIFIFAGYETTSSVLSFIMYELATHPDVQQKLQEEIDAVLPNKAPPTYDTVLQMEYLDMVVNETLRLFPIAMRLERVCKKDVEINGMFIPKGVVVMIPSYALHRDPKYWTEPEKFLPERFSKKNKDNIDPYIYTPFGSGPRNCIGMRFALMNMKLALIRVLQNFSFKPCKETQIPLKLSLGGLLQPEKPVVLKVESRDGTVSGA
Summary of the method: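 20nM CYP3A4 + 25uM Luciferin-PPXE (=KM), 200mM KPO4; cpd 10 min RT; NADPH regen, 60 min RT; stop w/ detection buffer, 20 min; luminescence. Normalized to 57 uM ketoconazole.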

[16] = molecular target: Cytochrome P450 2C19 (Homo sapiens) (UniProt P33261); assay: qHTS Assay for Inhibitors and Substrates of Cytochrome P450 2C19 (AID 899); further: potency means the concentration at half of the fitted maximal effect; nearly all actives have a fitted effect of over 60% in size
Cytochrome P450 2C19 (Homo sapiens), sequence (P33261 whole entry, looked up): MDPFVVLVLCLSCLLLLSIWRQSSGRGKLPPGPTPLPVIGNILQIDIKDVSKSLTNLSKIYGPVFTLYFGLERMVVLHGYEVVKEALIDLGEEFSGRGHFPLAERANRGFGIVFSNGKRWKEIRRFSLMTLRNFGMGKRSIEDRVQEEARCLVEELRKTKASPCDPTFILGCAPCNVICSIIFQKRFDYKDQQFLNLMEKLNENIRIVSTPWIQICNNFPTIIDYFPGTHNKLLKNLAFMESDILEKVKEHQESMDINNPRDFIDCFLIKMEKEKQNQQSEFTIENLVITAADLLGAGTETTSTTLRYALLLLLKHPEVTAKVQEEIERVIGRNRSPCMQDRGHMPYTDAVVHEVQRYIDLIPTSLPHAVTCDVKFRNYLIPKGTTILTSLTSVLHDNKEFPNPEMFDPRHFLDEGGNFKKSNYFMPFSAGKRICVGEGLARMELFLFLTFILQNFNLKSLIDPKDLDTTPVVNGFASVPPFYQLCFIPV
Summary of the method: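 Human CYP2C19 (5nM) with Luciferin-H EGE at 10uM (its KM) in 50mM KPO4 was preincubated with compound for 10 min at 37C. NADPH regeneration started a 60 min 37C reaction. Luciferin was read by luminescence, normalized to 57uM ketoconazole.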

[17] = molecular target: Dual specificity protein kinase CLK4 (Homo sapiens) (UniProt Q9HAZ1); assay: qHTS Assay for Inhibitors of CDC-like Kinase 4 (Kinase-Glo Assay) (AID 1770)
Dual specificity protein kinase CLK4 (Homo sapiens), sequence (Q9HAZ1 whole entry, looked up): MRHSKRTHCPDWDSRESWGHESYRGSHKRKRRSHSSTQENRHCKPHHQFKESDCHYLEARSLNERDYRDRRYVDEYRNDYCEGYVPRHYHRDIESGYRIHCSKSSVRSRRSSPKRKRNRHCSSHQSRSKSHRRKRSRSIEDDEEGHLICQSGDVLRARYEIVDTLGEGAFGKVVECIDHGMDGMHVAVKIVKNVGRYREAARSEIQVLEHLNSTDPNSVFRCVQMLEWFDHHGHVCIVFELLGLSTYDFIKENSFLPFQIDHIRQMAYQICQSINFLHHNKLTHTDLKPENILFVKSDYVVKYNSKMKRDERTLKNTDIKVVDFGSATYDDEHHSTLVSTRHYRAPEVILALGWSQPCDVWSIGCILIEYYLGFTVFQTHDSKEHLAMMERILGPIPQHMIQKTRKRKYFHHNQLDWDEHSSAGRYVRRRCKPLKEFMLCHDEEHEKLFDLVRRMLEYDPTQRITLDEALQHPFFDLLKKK
Summary of the method: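 Substrate mix (RS peptide 100 uM, ATP 1 uM) dispensed, compound pinned in, then Clk4 added to 25 nM final. Incubated 4.5 h at RT; Kinase-Glo reagent added, luminescence read after 5 min.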

[18] = molecular target: Dual specificity protein kinase CLK4 (Homo sapiens) (UniProt Q9HAZ1); assay: qHTS Assay for Inhibitors of CDC-like Kinase 4 (ADP-Glo Assay) (AID 1771); further: potency means the concentration at half of the fitted maximal effect; nearly all actives have a fitted effect of over 70% in size
Summary of the method: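 25 nM Clk4 with 100 uM RS repeat peptide and 1 uM ATP (final) in buffer with 2 mM MgCl2, 0.5 mM EGTA, 2.5 mM DTT, 0.01% Triton X-100; 1 h at room temperature; ADP-Glo luminescence for ADP formed.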

[19] = molecular target: Dual specificity protein kinase CLK4 (Homo sapiens) (UniProt Q9HAZ1); assay: qHTS Assay for Inhibitors of CDC-like Kinase 4 (ADP-FP Assay) (AID 1795); further: potency means the concentration at half of the fitted maximal effect; nearly all actives have a fitted effect of over 60% in size
Summary of the method: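 Clk4 6.25 nM; RS peptide 100 uM; ATP 1 uM; 25 mM Tris pH 7.5, 10 mM MgCl2; 1 h reaction. ADP detected via antibody/orange tracer FP displacement; TG003 positive control.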

[20] = molecular target: Ubiquitin carboxyl-terminal hydrolase 1 (Homo sapiens) (UniProt O94782); assay: Inhibitors of USP1/UAF1: Pilot qHTS (AID 504865);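 further: rhodamine fluorescence freed from ubiquitin-rhodamine substrate followed over time; top concentration of the series differs between compounds; on the % scale 0 is the no-effect control and ±100 the full control effect; nearly all actives have a fitted effect of over 35% in size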
Ubiquitin carboxyl-terminal hydrolase 1 (Homo sapiens), sequence (O94782 whole entry, looked up): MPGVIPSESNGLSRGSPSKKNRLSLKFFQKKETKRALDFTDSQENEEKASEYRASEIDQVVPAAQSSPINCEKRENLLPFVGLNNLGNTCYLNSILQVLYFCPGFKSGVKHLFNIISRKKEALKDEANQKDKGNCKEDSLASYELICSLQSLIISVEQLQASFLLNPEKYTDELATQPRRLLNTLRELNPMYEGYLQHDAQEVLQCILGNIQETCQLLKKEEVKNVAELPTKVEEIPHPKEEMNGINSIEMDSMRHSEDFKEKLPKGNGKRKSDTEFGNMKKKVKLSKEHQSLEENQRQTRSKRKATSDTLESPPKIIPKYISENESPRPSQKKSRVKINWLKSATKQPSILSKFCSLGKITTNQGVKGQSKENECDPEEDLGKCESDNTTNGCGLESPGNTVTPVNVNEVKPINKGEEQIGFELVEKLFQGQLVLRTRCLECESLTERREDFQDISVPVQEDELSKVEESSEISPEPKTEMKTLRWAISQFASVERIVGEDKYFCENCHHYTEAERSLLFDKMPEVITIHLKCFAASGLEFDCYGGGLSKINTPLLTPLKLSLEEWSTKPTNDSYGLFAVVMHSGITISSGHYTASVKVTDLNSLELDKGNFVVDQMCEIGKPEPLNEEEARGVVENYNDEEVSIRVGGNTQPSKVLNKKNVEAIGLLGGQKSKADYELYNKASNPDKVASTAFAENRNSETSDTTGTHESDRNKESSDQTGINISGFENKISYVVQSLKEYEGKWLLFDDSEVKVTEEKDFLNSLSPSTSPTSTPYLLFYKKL
Summary of the method: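 In 50mM HEPES pH 7.8 containing 0.5mM EDTA, 1mM TCEP, 0.1 mg/ml BSA and 0.01% Tween-20, 1nM USP1/UAF1 is exposed to compound for 15 min, then Ub-Rho (150nM final) is added and fluorescence is read over time.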

[21] = Primary qHTS for small molecule stabilizers of the endoplasmic reticulum resident proteome: Secreted ER Calcium Modulated Protein (SERCaMP) assay (AID 1508630); further: on the % scale 0 is the no-effect control and ±100 the full control effect
Summary of the method: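 GLuc-SERCaMP-expressing SH-SY5Y cells, pretreated 16 h with compound, are challenged with thapsigargin to empty ER calcium stores; after 4 h, coelenterazine is added directly to the medium and luminescence is imaged.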

[22] = AP1 Signaling Pathway (AID 357; active means well fitted curve in either direction with a large enough effect, not every such curve was filed as active); details: ME-180 AP-1-bla reporter, EGF-induced, beta-lactamase ratio, 5 h; at 7.69 µM (top of the series) unless noted
Summary of the method: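 AP-1-bla ME-180 cells, Opti-MEM + 0.5% dialyzed FBS, plated overnight 37 °C. Cpd titration + EC50 EGF, 5 h 37 °C. CCF4 2.5 h RT; ex 405, em 460/530 ratio → %activity, AC50.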

[23] = Stat Signaling Pathway (AID 446; active means well fitted curve in either direction with a large enough effect, not every such curve was filed as active); details: ME-180 SIE beta-lactamase reporter, IL-6 stimulated, 5 h; at 7.69 µM (top of the series) unless noted
Summary of the method: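 ME-180 SIE-bla cells; overnight plating; cpd + IL-6 40 pM, 5 h, 37 C; LiveBLAzer 2.5 h RT; 460/530 nm emission ratio. Normalized to 300 pM IL-6 and 125 nM JAK inhibitor controls.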

[24] = molecular target: Cytochrome P450 2D6 (Homo sapiens) (UniProt P10635); assay: qHTS Assay for Inhibitors and Substrates of Cytochrome P450 2D6 (AID 891); further: potency means the concentration at half of the fitted maximal effect; nearly all actives have a fitted effect of over 60% in size
Summary of the method: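 Human CYP2D6 (5 nM) with 30 uM Luciferin-ME EGE (at Km) in 100 mM KPO4, compound preincubated 10 min, then NADPH regeneration system for 60 min at room temperature. Luciferin read by luminescence; normalized to 1.43 uM quinidine.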

[25] = molecular target: Rap guanine nucleotide exchange factor 3 (Homo sapiens) (UniProt O95398); assay: Confirmatory qHTS for agonist of cAMP-regulated guanine nucleotide exchange factor 3 (EPAC1) (AID 1645881);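 further: EPAC1 catalysed release of BODIPY-GDP from Rap1B seen as fluorescence loss; 100% = effect of cAMP agonist control; nearly all actives have a fitted effect of over 75% in size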
[26] = molecular target: Rap guanine nucleotide exchange factor 4 (Homo sapiens) (UniProt Q8WZA2); assay: Confirmatory qHTS for agonist of cAMP-regulated guanine nucleotide exchange factor 4 (EPAC2) (AID 1645884)

SMILES: NC(=O)C1CCN(c2nc(-c3ccccc3Cl)cs2)CC1
- Potency [1]: inactive
- Potency [2]: inactive

SMILES: C[C@@H]1CC(=O)Nc2cccc(-c3cnn(C(C)(C)C)c3)c2N1
- Potency [1]: inactive
- Potency [3]: 6.61 µM (active)
- Potency [4]: 5.9 µM (active)
- Potency [5]: inactive
- Potency [6]: inactive
- Z-AUC [7]: -0.505 (inactive)
- Z-AUC ([7]; measured here: PEO1 parental Z-AUC): -0.577
- Z-AUC ([7]; measured here: PEO4 Z-AUC): -0.924

SMILES: C=CCSc1nnc(-c2cccc3ccccc23)o1
- Potency [1]: inactive

SMILES: CN(C)C(=O)c1ccc(-c2cc[nH]c(=O)c2N)cc1
- Potency [1]: inactive
- Potency [2]: inactive

SMILES: COc1cccc(-c2ccc3ncnc(NCc4cccnc4)c3c2)c1
- Potency [8]: > 11.4 µM (inactive)
- Potency [9]: 0.251 µM (active)
- activity change, negative = inhibition [10]: 9.62% (inactive)
- Potency [11]: > 46 µM (inactive)
- Potency [12]: > 46 µM (inactive)
- outcome [13]: inactive
- Potency [14]: inactive
- Potency [15]: inactive
- Potency [16]: 0.0126 µM (active)
- Potency [17]: 2.82 µM (active)
- Potency [18]: 2.82 µM (active)
- Potency [19]: 1.58 µM (active)
- Potency [20]: inactive
- Potency [1]: inactive
- Potency [21]: inactive

SMILES: Cc1ccsc1CN(C)c1ncnc2ccc(-c3ccc([C@@H](C)O)o3)cc12
- Potency [1]: inactive
- Potency [2]: 6.49 µM (active)

SMILES: CN(Cc1ccco1)c1ncnc2ccc(-c3ccccc3Cl)cc12
- Potency [8]: > 11.4 µM (inactive)
- activity change, negative = inhibition [22]: -12% (inactive)
- Potency [9]: 2 µM (active)
- activity change, negative = inhibition [10]: -13.6% (inactive)
- activity, negative = inhibition [23]: 11.7% (inactive)
- Potency [11]: > 46 µM (inactive)
- Potency [12]: > 46 µM (inactive)
- outcome [13]: inactive
- Potency [15]: inactive
- Potency [24]: 7.94 µM (active)
- Potency [16]: 3.16 µM (active)
- Potency [17]: 14.1 µM (active)
- Potency [18]: 14.1 µM (active)
- Potency [19]: 4.47 µM (active)
- Potency [20]: inactive
- Potency [1]: inactive
- Potency [21]: inactive
- outcome [25]: inactive
- outcome [26]: inactive
